Results from PubChem BioAssay AID1159580 (chemical genetic matrix, 2015).
Screen size: about 5,500 compounds; about 2,000 (36%) were called active. Roughly 18% stayed inconclusive and do not appear here. No stated cut-off is given here; in the data, active means normalized growth mostly below about 0.91 (no sharp cut-off); inconclusive means no clear call, values can overlap the other calls; inactive means mostly above about 0.92. This is one part of the list.

Assay: chemical genetic growth profiling, strain panel (AID 1159580);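 further: tested at 20 µM; growth read once vehicle control cultures reached saturation at 30 °C; 1 = growth at the plate median or of vehicle wells; lower values mean less growth of the strain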
Conditions: growth OD

Measured: normalized growth

CC[C@@H](CO)NC(=O)[C@@H]1C=C2c3cccc4[nH]cc(c34)C[C@H]2N(C)C1
inactive: S. cerevisiae deletion strains, locus YKL009W, strain mrt4, active compounds read low 0.999 | S. cerevisiae deletion strains, locus YKL068W, active compounds read low 0.996 | S. cerevisiae deletion strains, locus YKL085W, strain MDH1 (second series), active compounds read low 1.02 | S. cerevisiae deletion strains, locus YKL085W, strain MDH1, active compounds read low 1.02 | S. cerevisiae deletion strains, locus YKL160W, strain elf1, active compounds read low 0.982 | S. cerevisiae deletion strains, locus YKL190W, strain CNB1, active compounds read low 0.997 | S. cerevisiae deletion strains, locus YKR001C, strain vps1, active compounds read low 0.947 | S. cerevisiae deletion strains, locus YKR026C, strain gcn3, active compounds read low 1 | S. cerevisiae deletion strains, locus YKR091W, strain srl3, active compounds read low 0.997 | S. cerevisiae deletion strains, locus YLL001W, strain dnm1, active compounds read low 0.982 | S. cerevisiae deletion strains, locus YLL026W, active compounds read low 0.986 | S. cerevisiae deletion strains, locus YLL041C, strain sdh2, active compounds read low 1 | S. cerevisiae deletion strains, locus YLR027C, strain aat2, active compounds read low 0.993 | S. cerevisiae deletion strains, locus YLR039C, strain RIC1, active compounds read low 1.04 | S. cerevisiae deletion strains, locus YLR058C, strain SHM2, active compounds read low 0.989 | S. cerevisiae deletion strains, locus YLR102C, strain apc9, active compounds read low 0.985 | S. cerevisiae deletion strains, locus YLR113W, strain HOG1, active compounds read low 1.03 | S. cerevisiae deletion strains, locus YLR221C, strain rsa3, active compounds read low 0.999 | S. cerevisiae deletion strains, locus YLR258W, strain gsy2, active compounds read low 1 | S. cerevisiae deletion strains, locus YLR262C, strain YPT6 (second series), active compounds read low 0.991 | S. cerevisiae deletion strains, locus YLR262C, strain YPT6, active compounds read low 1.06 | S. cerevisiae deletion strains, locus YLR268W, strain sec22, active compounds read low 0.985 | S. cerevisiae deletion strains, locus YLR320W, strain mms22, active compounds read low 0.98 | S. cerevisiae deletion strains, locus YLR330W, strain CHS5, active compounds read low 0.992 | S. cerevisiae deletion strains, locus YLR342W, strain FKS1 (second series), active compounds read low 0.983 | S. cerevisiae deletion strains, locus YLR342W, strain FKS1, active compounds read low 0.982 | S. cerevisiae deletion strains, locus YLR357W, strain rsc2, active compounds read low 0.978 | S. cerevisiae deletion strains, locus YLR370C, strain arc18, active compounds read low 1 | S. cerevisiae deletion strains, locus YLR371W, strain rom2, active compounds read low 0.986 | S. cerevisiae deletion strains, locus YLR384C, strain iki3, active compounds read low 0.997 | S. cerevisiae deletion strains, locus YLR418C, strain cdc73, active compounds read low 0.926 | S. cerevisiae deletion strains, locus YML016C, strain PPZ1, active compounds read low 0.978 | S. cerevisiae deletion strains, locus YML032C, strain rad52, active compounds read low 0.971 | S. cerevisiae deletion strains, locus YML120C, strain ndi1, active compounds read low 1.01 | S. cerevisiae deletion strains, locus YML124C, strain tub3, active compounds read low 0.987 | S. cerevisiae deletion strains, locus YMR058W, strain fet3, active compounds read low 0.99 | S. cerevisiae deletion strains, locus YMR078C, strain ctf18, active compounds read low 0.996 | S. cerevisiae deletion strains, locus YMR125W, strain sto1, active compounds read low 1.01 | S. cerevisiae deletion strains, locus YMR129W, active compounds read low 1 | S. cerevisiae deletion strains, locus YMR205C, strain PFK2, active compounds read low 0.993 | S. cerevisiae deletion strains, locus YMR223W, strain ubp8, active compounds read low 0.961 | S. cerevisiae deletion strains, locus YMR231W, strain pep5, active compounds read low 0.992 | S. cerevisiae deletion strains, locus YMR263W, strain SAP30, active compounds read low 1.01 | S. cerevisiae deletion strains, locus YMR307W, strain GAS1, active compounds read low 0.972 | S. cerevisiae deletion strains, locus YNL067W, strain RPL9B, active compounds read low 1.04 | S. cerevisiae deletion strains, locus YNL071W, strain lat1, active compounds read low 1 | S. cerevisiae deletion strains, locus YNL128W, strain TEP1, active compounds read low 1.01 | S. cerevisiae deletion strains, locus YNL153C, strain GIM3, active compounds read low 1.02 | S. cerevisiae deletion strains, locus YNL183C, strain NPR1, active compounds read low 0.978 | S. cerevisiae deletion strains, locus YNL209W, strain ssb2, active compounds read low 1 | S. cerevisiae deletion strains, locus YNL233W, strain BNI4, active compounds read low 0.983 | S. cerevisiae deletion strains, locus YNL248C, strain rpa49, active compounds read low 1 | S. cerevisiae deletion strains, locus YNL250W, strain rad50, active compounds read low 0.978 | S. cerevisiae deletion strains, locus YNL271C, strain bni1, active compounds read low 0.981 | S. cerevisiae deletion strains, locus YNL298W, strain CLA4, active compounds read low 0.999 | S. cerevisiae deletion strains, locus YNL307C, strain MCK1, active compounds read low 0.973 | S. cerevisiae deletion strains, locus YNL322C, strain KRE1 (second series), active compounds read low 0.993 | S. cerevisiae deletion strains, locus YNL322C, strain KRE1, active compounds read low 0.997 | S. cerevisiae deletion strains, locus YNR049C, strain mso1, active compounds read low 0.999 | S. cerevisiae deletion strains, locus YNR052C, strain pop2, active compounds read low 0.996 | S. cerevisiae deletion strains, locus YOL006C, strain TOP1, active compounds read low 1.03 | S. cerevisiae deletion strains, locus YOL012C, strain htz1 0.998 | S. cerevisiae deletion strains, locus YOL147C, strain pex11, active compounds read low 0.994 | S. cerevisiae deletion strains, locus YOR001W, strain rrp6, active compounds read low 0.992 | S. cerevisiae deletion strains, locus YOR061W, strain CKA2, active compounds read low 0.991 | S. cerevisiae deletion strains, locus YOR069W, strain VPS5, active compounds read low 0.986 | S. cerevisiae deletion strains, locus YOR070C, strain gyp1, active compounds read low 1 | S. cerevisiae deletion strains, locus YOR080W, strain dia2, active compounds read low 0.994 | S. cerevisiae deletion strains, locus YOR083W, strain WHI5, active compounds read low 0.963 | S. cerevisiae deletion strains, locus YOR106W, strain vam3, active compounds read low 0.993 | S. cerevisiae deletion strains, locus YOR136W, strain idh2, active compounds read low 0.986 | S. cerevisiae deletion strains, locus YOR144C, strain elg1, active compounds read low 0.984 | S. cerevisiae deletion strains, locus YOR184W, strain ser1, active compounds read low 0.966 | S. cerevisiae deletion strains, locus YOR231W, strain MKK1, active compounds read low 1.03 | S. cerevisiae deletion strains, locus YOR265W, strain rbl2, active compounds read low 1.01 | S. cerevisiae deletion strains, locus YOR270C, strain vph1, active compounds read low 1.03 | S. cerevisiae deletion strains, locus YOR290C, strain snf2, active compounds read low 1 | S. cerevisiae deletion strains, locus YOR316C, strain cot1, active compounds read low 0.987 | S. cerevisiae deletion strains, locus YPL051W, strain arl3, active compounds read low 0.992 | S. cerevisiae deletion strains, locus YPL055C, strain LGE1, active compounds read low 1.07 | S. cerevisiae deletion strains, locus YPL078C, strain atp4, active compounds read low 0.98 | S. cerevisiae deletion strains, locus YPL106C, strain sse1, active compounds read low 0.981 | S. cerevisiae deletion strains, locus YPL240C, strain hsp82, active compounds read low 0.995 | S. cerevisiae deletion strains, locus YPL241C, strain CIN2, active compounds read low 0.997 | S. cerevisiae deletion strains, locus YPL256C, strain CLN2, active compounds read low 1.1 | S. cerevisiae deletion strains, locus YPR119W, strain clb2, active compounds read low 0.989 | S. cerevisiae deletion strains, locus YPR141C, strain kar3, active compounds read low 0.992 | S. cerevisiae deletion strains, locus YPR163C, strain tif3, active compounds read low 0.987 | S. cerevisiae deletion strains, locus YPR167C, strain met16, active compounds read low 0.987 | S. cerevisiae deletion strains, strain wtn01, active compounds read low 0.975 | S. cerevisiae strains, strain wild type, active compounds read low 0.982
